RORg inh: blocks mouse ROR gamma transcriptional activity; 5.4% of 310,000 active; Potency, µM (titrated, usually from 53.6 µM), inactives show at the top dose activity change, negative = inhibition, actives largely listed as inhibitors; P51450; Drosophila S2 Gal4-RORgamma UAS-luciferase reporter, 20 h; AID 2551; also: nearly all actives have a fitted effect of over 60% in size
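Luminescence from a UAS-regulated Photinus luciferase reporter in stably transfected Drosophila Schneider cells is measured; decreased signal marks ROR gamma inhibition. Fusion expression is induced by 700 uM copper sulfate for 20 hr.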
TDP1 cell noCPT: qHTS for Inhibitors of human tyrosyl-DNA phosphodiesterase 1 (TDP1): qHTS in cells in absence of CPT | Potency, µM (top dose mostly 46.2 µM), without a hit: top-dose activity change, negative = growth inhibition, most hits filed as inhibitors | 15% of 420,000 active | DT40 Tdp1-/- hTDP1 cells, no CPT, ATP luminescence, 48 h | AID 686978, 2013; also: nearly all actives have a fitted effect of over 55% in size
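DT40 Tdp1-/-;hTDP1 cells, no CPT (DMSO vehicle only), 400 cells/well; compounds pin-transferred; ≥48 hr, 37 °C; CellTiter-Glo 30 min RT dark, luminescence read.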
Gal4-VP16 FLuc: Gal4-VP16 reporter inhibition counter-screen; Drosophila S2 Gal4-VP16 UAS-luciferase, luminescence, 20 h; Potency, µM (titrated, usually from 53.6 µM), for inactives: at the top dose activity, negative = inhibition, hits mostly inhibitors; 3.5% of 310,000 active;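 also: Gal4-VP16 expression switched on by copper sulfate through the metallothionein promoter; nearly all actives have a fitted effect of over 50% in size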
ELG1 DNA repair: blocks ELG1-dependent DNA repair in HEK293T cells | HEK293T ELG1-luciferase reporter, luminescence, 16 h; DNA damage induced by 5-fluorouridine | Potency, µM (titrated, usually from 46.1 µM), without a hit: top-dose activity change, negative = inhibition, actives largely listed as inhibitors | 2.3% of 330,000 active | AID 504467; also: nearly all actives have a fitted effect of over 55% in size
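HEK293T cells expressing luciferase-tagged ELG1 (2,000/well) received 5-Fluorouridine plus compound or DMSO for 16 hr at 37 °C. Luciferase was read by ONE-Glo luminescence after 30 min at room temperature.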
12-LOX inh: inhibitors of human 12S-lipoxygenase ALOX12 | P18054 | purified 12hLO, xylenol orange hydroperoxide absorbance | Potency, µM (doses to about 108 µM), for the others: at the highest dose activity change, negative = inhibition, actives largely listed as inhibitors | 1.1% of 580,000 active
Target sequence (P18054 whole entry, looked up): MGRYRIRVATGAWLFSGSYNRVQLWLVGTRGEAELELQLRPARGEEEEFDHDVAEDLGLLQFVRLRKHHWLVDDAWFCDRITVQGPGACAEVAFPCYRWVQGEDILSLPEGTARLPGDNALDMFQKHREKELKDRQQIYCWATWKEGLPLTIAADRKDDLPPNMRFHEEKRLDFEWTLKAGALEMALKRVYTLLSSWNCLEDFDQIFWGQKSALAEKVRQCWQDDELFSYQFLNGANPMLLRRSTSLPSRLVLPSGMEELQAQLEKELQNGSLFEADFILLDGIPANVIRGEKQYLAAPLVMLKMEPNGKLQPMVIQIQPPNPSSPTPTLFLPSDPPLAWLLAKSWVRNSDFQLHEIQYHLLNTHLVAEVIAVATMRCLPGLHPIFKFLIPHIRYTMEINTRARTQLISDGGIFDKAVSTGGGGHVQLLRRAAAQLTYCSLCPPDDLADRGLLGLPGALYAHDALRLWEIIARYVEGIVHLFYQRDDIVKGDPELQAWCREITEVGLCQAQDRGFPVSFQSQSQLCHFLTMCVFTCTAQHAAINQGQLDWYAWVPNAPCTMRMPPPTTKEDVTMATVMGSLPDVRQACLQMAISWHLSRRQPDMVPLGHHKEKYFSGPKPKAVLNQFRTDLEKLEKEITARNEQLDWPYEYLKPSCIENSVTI
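Hydroperoxide product was detected by ferrous iron/xylenol orange as the 573 to 405 nm absorbance ratio. Arachidonic acid at 40 uM (final) was turned over for 30 min at room temperature by 150 nM human 12hLO, pH 7.0 Hepes buffer, after 15 min compound preincubation.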
TDP1 cell CPT: DT40-hTDP1 cell growth loss with CPT; chicken DT40 Tdp1-/-;hTDP1 cells + 20 nM CPT, ATP luminescence, 48 h; Potency, µM (doses to about 46.2 µM), for inactives: at the highest dose activity change, negative = growth inhibition, usual class: inhibitors; 12% of 420,000 active; AID 686979; also: nearly all actives have a fitted effect of over 55% in size
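Chicken DT40 Tdp1-/- cells complemented with human TDP1, 400 cells/well, exposed to compounds plus 20 nM camptothecin for at least 48 h at 37 C; viability read as ATP content by CellTiter-Glo luminescence.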
Numbers without * were called inactive; ? = inconclusive; . = not tested or not shown; [ ] = remark or other dose. Hits are enriched below; roughly 15% of the tested compounds scored in any of these assays. Calls follow the shape of the dose curve; as a rule, active = well fitted curve in the direction sought with a large enough effect; inconclusive = small, poorly fitted or top-dose-only effect, or another doubt; inactive = no such curve, though single readings can be large; an effect the other way counts as inactive or inconclusive. % is scaled to controls: 0 for no effect and ±100 for the full control effect; potency is read from the fitted curve at half-maximal effect.

SMILES	RORg inh	TDP1 cell noCPT	Gal4-VP16 FLuc	ELG1 DNA repair	12-LOX inh	TDP1 cell CPT
C[C@@H](C(=O)NCCc1ccc(F)cc1)N1C(=O)N2CCc3c([nH]c4ccccc34)[C@@]2(C)C1=O	7%	12µM*	-2%	?	20%	12µM*
Cc1cccc(C)c1OCC(O)CNS(=O)(=O)c1ccccc1C(=O)N1CCCCC1 (stereo not drawn)	-3%	21µM*	-4%	16µM*	-21%	18µM*
CCCc1c(-c2cccc(Br)c2)ncn1Cc1cccc(-c2ccccc2)c1	.	21µM*	.	.	3.5µM*	16µM*
CCc1cc2c(=O)c(-c3nc4ccccc4n3C)c(C)oc2c(CN2CCOCC2)c1O	11%	9.2µM*	-11%	-14%	9%	8.2µM*
CCN1C(=O)/C(=C2/Sc3ccc(OC)cc3N2C)SC1=Nc1cccc(O)c1	?	16µM*	?	-9%	13%	5.8µM*
CN1CCN(CCCNc2nc3ccccc3c3nc(-c4ccccc4)nn23)CC1	.	13µM*	.	.	0%	?
COc1ccc(S(=O)(=O)c2cc3cc(C)ccc3oc2=O)cc1	.	.	.	.	-11%	.
CCN1CCN(CCCNC(=O)c2ccc3c(c2)N(Cc2ccc(C)cc2)CCS3)CC1	6%	?	-2%	-1%	.	?
CCOC(=O)N1CCN(C(=O)CNC(=O)c2ccc(Br)cc2)CC1	-1%	2%	-10%	4%	460%	3%
COc1ccc(CN(C)CC(=O)Nc2c(C)cccc2C)c(OC)c1	-4%	?	-2%	-6%	-8%	?
CCC(C(=O)N1CCN(c2cccc(C)c2C)CC1)n1nc(C)c2sc3ccccc3c2c1=O (stereo not drawn)	.	-4%	.	.	4%	6%
CCOc1ccc(-c2nc(SCC(=O)c3ccccc3)n[nH]2)cc1	.	-27%	.	.	?	-20%
Nc1c(-c2ccccc2)cnc2cc(-c3ccccc3)nn12	2.8µM*	-27%	?	?	1%	-30%
O=C1C=C(Nc2ccccc2C(F)(F)F)CCC1	.	.	.	.	-23%	.
NC(=O)C(c1ccc(Br)cc1)c1ccc(C(=O)c2ccccc2)cc1 (stereo not drawn)	?	15µM*	-1%	?	9%	?
O=C(CSc1nc(Cc2ccccc2)nc2ccccc12)Nc1nc2c(s1)CCCC2	?	?	?	3%	2%	?
CC(C)CCNC(=O)C(NC(N)=O)C(C)C (stereo not drawn)	.	.	.	.	-28%	.
O=C(NNC(=O)C1COc2ccccc2O1)c1ccccc1O (stereo not drawn)	.	16µM*	.	18%	6%	?
N#Cc1cccnc1NCCc1cccc2cccnc12	.	.	.	.	-4%	.
O=S(=O)(c1cccc(C(F)(F)F)c1)N1CCN(c2nc(-c3ccccc3)nc3ccccc23)CC1	.	-9%	.	.	.	-17%
COc1ccc(OC)c(NC(=O)Cc2c(C)c3c(O)cc(C)cc3oc2=O)c1	.	.	.	.	-24%	.
COc1cc(Cl)c(C)cc1NC(=O)c1ccccc1NC(=O)CN1CCOCC1	-14%	4.6µM*	-4%	16µM*	15%	2.6µM*
CCCCCCCCn1c(=O)c(C(=O)OC)c(N)c2ccccc21	3.2µM*	3.3µM*	4.5µM*	?	40%	1.3µM*
CCCCC(=NCCc1c(C)[nH]c2ccccc12)C1=C(O)CC(c2ccccc2)CC1=O (stereo not drawn)	?	5.2µM*	-5%	?	-6%	5.8µM*
Cc1ccc(-c2nc(CSCC(=O)NCCN3CCN(Cc4ccccc4)CC3)c(C)o2)cc1	-35%	21µM*	?	16µM*	-16%	?
SMILES	RORg inh	TDP1 cell noCPT	Gal4-VP16 FLuc	ELG1 DNA repair	12-LOX inh	TDP1 cell CPT
Cc1ccc2nc(N3CCN(C(=O)c4ccco4)CC3)c3nncn3c2c1	38%	16µM*	10%	?	-2%	?
Cc1ccc(-c2cc(C(=O)Nc3ccccn3)c3ccccc3n2)o1	2%	23µM*	-17%	?	6.3µM*	?
Cc1ccc2[nH]c3c(N4CCc5ccccc5C4)ncnc3c2c1	?	3.7µM*	3.2µM*	?	-18%	2.9µM*
Cc1ccc(-n2ncc(C(=O)NC3CC3)c2C2CCN(C(=O)OC(C)(C)C)CC2)cc1	8%	-3%	5%	1%	1%	-18%
Cc1cccc(NS(=O)(=O)c2cc(OCC(N)=O)c(C)cc2Cl)c1	37%	?	5%	?	1%	-20%
Cc1ccccc1-c1cc(C(=O)NCCc2cnc[nH]2)c2c(c1)N(C)CCO2	.	.	.	.	55%[176 µM]	.
CCCCCC[N+](C)(C)CCSSCC[N+](C)(C)CCCCCC	-1%	-5%	1%	3%	126%	-7%
CC(=O)c1ccc(-c2cnc3c(NC=O)cc(-c4ccc(C(=O)N5CCOCC5)cc4)cn23)cc1	.	21µM*	.	.	-9%	16µM*
COc1cc(OC)c(NC(=O)N2CC=C(c3c[nH]c4ccccc34)CC2)cc1Cl	.	?	.	.	-27%	?
Cc1ccc2nc(COCC(=O)N3CCC4(CCCN(C)C4=O)C3)[nH]c2c1 (stereo not drawn)	.	.	.	.	15%	.
CCOCC(=O)N1CCC2(CC1)NCCc1c2[nH]c2ccccc12	.	.	.	.	51%	.
CC(CC(=O)Nc1ccc(F)c([N+](=O)[O-])c1)c1ccccc1 (stereo not drawn)	32%	?	1%	-18%	-7%	?
O=C(NC(=S)Nc1ccccc1F)c1ccc(Br)o1	4.5µM*	-27%	?	?	-16%	-12%
COc1ccc(CN2CCC3CC2c2cc(Cl)ccc23)cc1 (stereo not drawn)	.	18µM*	.	.	0%	18µM*
CCCNC(=O)C1(C)CCN(Cc2cccc(OC(=O)c3ccccc3)c2)C1 (stereo not drawn)	.	1%	.	.	?	-6%
CCOC(=O)c1ccc(NC(=O)Cc2noc3ccc(C)cc23)cc1	.	?	.	.	6%	21µM*
Nc1[nH]c(N=NC(=O)c2ccccc2)c2ccccc12	8.9µM*	1%	?	?	-14%	4%
Cc1c2cnn(-c3ccccc3)c(=O)c2c(C)n1C(C)C(=O)NCc1cccc(Br)c1 (stereo not drawn)	.	?	.	.	-10%	?
CN(Cc1cccc(-n2cccn2)c1)Cc1cn(C)nc1-c1ccccc1F	14%	?	7%	1%	-6%	?
CC(C)(C)c1cc(C(=O)Nc2ccc(F)cc2)n(Cc2ccc(F)cc2)n1	11µM*	21µM*	?	?	1%	?

Compound activity: PubChem, National Center for Advancing Translational Sciences (NCATS)
